The campaign covered roughly 410,000 compounds. About 5,100 (1.2%) were called active. Another 8% or so got no clear call; they are omitted. Shown is part of a subset that was picked to be rich in actives. Unmarked numbers belong to inactive results. Calls come from the whole dose curve; tested in HEK293T cells.
Assay: High Throughput Screening for Foot and Mouth Disease Virus Antivirals; note: read-out not given here; nearly all actives have a fitted effect of over 45% in size
Conditions: FMDV antiviral cell-based qHTS; series mostly up to 57.9 µM; activity change, negative = inhibition: at the top concentration
% is set by controls: 0 for no effect and ±100 for the full control effect; potency is the fitted concentration of half-maximal effect.

| SMILES | activity change, negative = inhibition | Potency |
| --- | --- | --- |
| CC(=O)N1CCC2(CC1)CCN(c1ccncc1)CC2 | -9.96% |  |
| COc1ccccc1CNc1ncncc1-c1cccc(NS(C)(=O)=O)c1 | -15.9% |  |
| COc1cccc(CNC(=O)Cc2csc3nc(-c4ccccc4)cn23)c1 | 4.55% |  |
| Oc1ccc(-c2c(-c3ccccc3)nn3c(C(F)(F)F)cc(C(F)(F)F)nc23)cc1 | -10.1% |  |
| COc1cc(=O)n2c(c1C(=O)NCc1ccco1)CCN(Cc1ccccc1)CC2 | 2.46% |  |
| COc1ccc(CNC(=O)COc2ccccc2C(=O)c2cnn(-c3ccccc3)c2)cc1OC | -16.8% |  |
| O=C(NCc1ccco1)C1(c2ccc(Cl)cc2)CCCC1 | -11.9% |  |
| Cc1nc2cnc(N3CCNCC3)nc2n(CCc2ccccc2)c1=O | -8.91% |  |
| CCN(C(=O)CSc1nnnn1-c1ccccc1OC)C1CCS(=O)(=O)C1 (configuration not stated) | 17.3% |  |
| COc1ccc(Nc2ncc(C(=O)Nc3cc(C)ccc3OC)c3ccccc23)cc1 | -23.6% |  |
| CC1=C/C(=N\OS(=O)(=O)c2ccccc2)C=CC1=O |  | 15.8 µM (active) |
| CC(=O)N1CCC(C(=O)Nc2nc(-c3ccccc3)ns2)CC1 |  | 2.82 µM (active) |
| Cc1oc(-c2cccc(NC(=O)c3ccccc3)c2)nc1CNC(=O)c1cnc2ccccn2c1=O |  | inactive |
| CCC(=O)Nc1ccc2nc(SCC(=O)N3CCc4ccccc43)sc2c1 | -19.9% |  |
| COCCNC(=O)c1cc(-c2cccc(Cl)c2)on1 | 33.4% |  |
| Cc1sc2ncnc(N3CCC(C(=O)NNC(=O)c4ccc(F)cc4)CC3)c2c1C |  | 20 µM (active) |
| O=C(CCc1nc(CN2CCN(S(=O)(=O)c3ccc(Br)cc3)CC2)no1)N1CCCCC1 | -18.9% |  |
| COc1cc(=O)n2c(c1C(=O)NC(C)c1ccco1)CCN(C(=O)c1cn3ccc(C)cc3n1)CC2 (configuration not stated) | 12.5% |  |
| CCCCNC(=O)c1ccc2c(c1)NC(=O)C(C(C)C)N2 (configuration not stated) | -8.61% |  |
| Cc1ccccc1OCC(=O)Nc1ccc(N2CCN(C(=O)C(C)C)CC2)c(Cl)c1 |  | 14.1 µM (active) |
| COc1cccc(COc2ccc(N(C)S(=O)(=O)c3ccccc3)cc2)c1 | -21.3% |  |
| O=C(c1ccco1)N1CCC[C@@]2(CCN(c3ccccc3)C2)C1 | -15.5% |  |
| COCCNc1ccnc(-c2cccc(NS(C)(=O)=O)c2)n1 | 8.19% |  |
| CC(C)(c1ccc(OC[C@@H]2CO2)cc1)c1ccc(OC[C@H]2CO2)cc1 | -6.2% |  |

| SMILES | activity change, negative = inhibition | Potency |
| --- | --- | --- |
| COc1ccccc1-c1ccnc(-n2ncc(C(=O)NCCCN3CCOCC3)c2C)n1 | -20.6% |  |
| COc1ccc(-c2[nH]c3c(c2-c2c(-n4cccc4)n(C)c(=O)n(C)c2=O)c(=O)n(C)c(=O)n3C)cc1 | -8.33% |  |
| O=C(c1cccc(F)c1)N1CCC2(CCCN(Cc3ccncc3)C2)CC1 | -26.4% |  |
| Cc1ccc2oc(C(=O)Nc3ccc(S(=O)(=O)N4CCCCCC4)cc3)cc(=O)c2c1 | -6.89% |  |
| CC(=O)Nc1ccc(C(=O)NNC(=O)CCCCC(=O)NNC(=O)c2ccc(NC(C)=O)cc2)cc1 | -0.805% |  |
| CCc1ccccc1N1C(=O)CN(S(=O)(=O)CC)CC1(C)C(=O)NC1CCCCC1 (configuration not stated) | 0% |  |
| CC1Cc2cc(S(=O)(=O)CCC(=O)Nc3ccc(F)c(Cl)c3)ccc2N1C(=O)C1CC1 (configuration not stated) | -26.6% |  |
| Cc1cc(C)n(CC(C)NCc2c(C(=O)N3CCOCC3)nc3c(C)cccn23)n1 (configuration not stated) | 7.32% |  |
| Cc1nc2cnc(N3CCNCC3)nc2n(Cc2ccc(F)cc2)c1=O | -10.8% |  |
| CCOC(=O)c1cc2c(=O)n3ccccc3nc2n(CCCOC)c1=NC(=O)C(C)Oc1ccccc1 (configuration not stated) | 13.7% |  |
| COc1cc(SC)ccc1C(=O)Nc1nc(C)cs1 |  | 3.16 µM (active) |
| CN(Cc1cccc2ncccc12)C(=O)c1cnn(-c2nccc(-c3ccccc3F)n2)c1C1CC1 |  | 3.98 µM (active) |
| Cc1ccc(S(=O)(=O)c2nc(-c3ccco3)oc2SCC(=O)Nc2ccc(F)cc2)cc1 | 15.1% |  |
| COc1ccc(CCNC(=O)c2ccc3c(c2)nc(C)n3-c2ccc(Br)cc2)cc1OC | 0% |  |
| Cc1nnnn1/C(=C\c1ccccc1)C(=O)OCC(=O)N1CC2(C)CC1CC(C)(C)C2 (configuration not stated) |  | 31.6 µM (active) |
| O=C(NCc1ccccc1)C(=O)NCC(c1ccco1)S(=O)(=O)c1ccc(Cl)cc1 (configuration not stated) |  | 31.6 µM (active) |
| CCOC(=O)N1CCC(N2CCOc3ccc(CN4CCC(O)(c5cccnc5)CC4)cc3C2)CC1 | 1.1% |  |
| COc1cccc(-c2nc3ccc(N4CCN(C)CC4)cc3[nH]2)c1 |  | 14.1 µM (active) |
| CCOC(=O)c1c(NC(=O)c2cc(CC)on2)sc(C(C)=O)c1C | 0.248% |  |
| Cc1ccc(CSc2nc3[nH]ncc3c(=O)[nH]2)cc1 | 0% |  |
| CCCCCn1c(SCCC(C)C)nc2c1c(=O)[nH]c(=O)n2C |  | 39.8 µM (active) |
| N#C/C=C/N1CCN(Cc2ccc3c(c2)OCO3)CC1 | -8.21% |  |
| CN(C)C1=NC[C@H](Cc2ccccc2)N1CCc1ccc(F)cc1 | 0% |  |
